Assay outcomes (PubChem BioAssay)
The list is not random: actives were taken first. Their share in the collection is about 4.7%.
D1 antag = Antagonist of Human D 1 Dopamine Receptor: qHTS; AID 504652, 2011; activity change, negative = inhibition, % at 10 µM; D(1A) dopamine receptor (Homo sapiens), P21728; HEK293 TREx D1 cells, calcium flux, dopamine EC80; stronger effect = lower value; 360,000 compounds, 3.2% hits; in the data active = activity change below about -30%
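After overnight tetracycline induction at 30 C, force-coupled D1 HEK293 cells took up a no-wash calcium dye at room temperature. Compounds were added and monitored 180 s, and the response to EC80 dopamine was then recorded.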
D1 potentiator = Potentiators of Human D1 Dopamine Receptor: qHTS; D(1A) dopamine receptor (Homo sapiens), P21728; HEK293 TREx D1 cells, calcium flux, dopamine EC20 potentiation; potentiation, % at 10 µM; 360,000 compounds, 0.036% hits; AID 504651, 2011; in the data active = potentiation above about 30%
TRHR ag = qHTS for Small Molecule Agonists and Allosteric Enhancers of Human TRH Receptor: Primary Screen for Agonists; AID 493084, 2011; TRHR cells, calcium flux fluo-8, FDSS agonist mode; activation, % at 2 µM; 360,000 compounds, 0.18% hits
Target sequence (P34981 whole entry, looked up): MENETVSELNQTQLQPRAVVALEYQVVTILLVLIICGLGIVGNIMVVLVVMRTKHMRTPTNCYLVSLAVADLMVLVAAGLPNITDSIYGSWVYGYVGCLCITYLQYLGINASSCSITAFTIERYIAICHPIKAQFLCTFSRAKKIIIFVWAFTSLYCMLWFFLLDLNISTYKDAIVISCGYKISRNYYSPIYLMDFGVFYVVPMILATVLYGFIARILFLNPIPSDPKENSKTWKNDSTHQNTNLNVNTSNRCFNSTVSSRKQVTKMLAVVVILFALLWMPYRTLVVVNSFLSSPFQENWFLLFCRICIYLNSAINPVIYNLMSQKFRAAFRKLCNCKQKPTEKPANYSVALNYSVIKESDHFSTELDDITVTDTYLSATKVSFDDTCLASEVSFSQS
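Fluo-8-loaded TRHR cells; 10 s baseline, compound added, kinetic Ca2+ fluorescence read 1/s, agonist mode.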
D1 agonist = Allosteric Agonists of the Human D1 Dopamine Receptor: qHTS; 360,000 compounds, 1% hits; D(1A) dopamine receptor (Homo sapiens), P21728; AID 504660, 2011; activation, % at 2 µM; HEK293 T-REx D1 cells, calcium flux, agonist mode
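Agonism was scored from calcium flux recorded over 180 s (1 read/s) after pintool compound addition, following a 10-cycle baseline. Cells were inducible force-coupled HEK293 TREx D1, plated overnight at 30 C and loaded with no-wash calcium dye.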
TRHR enhancer = qHTS for Small Molecule Agonists and Allosteric Enhancers of Human TRH Receptor: Primary Screen for Enhancers | Thyrotropin-releasing hormone receptor (Homo sapiens), P34981 | TRHR cells, fluo-8 calcium fluorescence, EC20 TRH enhancement | enhancement, % at 2 µM | 360,000 compounds, 0.66% hits; in the data active = enhancement above about 30%
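TRHR-expressing cells loaded with fluo-8 calcium dye were read kinetically (ex 480/em 530) during compound addition, then stimulated with an EC20 of TRH (10 nM final). Enhancement of the Gq-mediated intracellular calcium response was scored.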
Each line names hits and unclear results; the compound was inactive in the other large screens; ! = repeats disagree. Rule as the data show it, unless noted: active = activation above about 30%; inactive = the rest.

CCOC(=O)C1CCN(C(c2ccc(C)cc2)c2c(O)cc(C)n(CCOC)c2=O)CC1 (stereo unspecified)	none
CN(CC(=O)Nc1cccc(F)c1)C(=O)c1ccc(-n2cncn2)c([N+](=O)[O-])c1	D1 antag -40
CCC(=O)N1CCc2cc(S(=O)(=O)NCCC(=O)NC(C)c3ccccc3)ccc21 (stereo unspecified)	none
COC(=O)[C@@H](NC(=O)Nc1ccc(OC(F)(F)F)cc1)C(C)C	D1 antag -42
Cc1ccc(OC/C(=N\O)C(C)(C)C)c([N+](=O)[O-])c1	none
Cc1cc(-c2ccc(C)c(S(=O)(=O)NCCCN3CCCCCC3)c2)on1	none
CC(=O)Nc1cccc(C(=O)OCC(=O)NC(=O)Cc2ccccc2)c1	D1 antag -33.3
COc1ccc(CNC(=O)c2cnc(N(C)C)nc2)cc1	none
CCOc1ccc(OCC)c(NC(=O)c2cnn(-c3ccc(F)cc3)c2C2CCN(C(=O)OC(C)(C)C)CC2)c1	none
Cc1ccc(S(=O)(=O)NCC(=O)NCC(=O)OCc2c(F)cccc2Cl)cc1	D1 antag -62
CN(C)CCNC(=O)C(=O)NCC(c1cccnc1)N1CCN(c2ccccc2)CC1 (stereo unspecified)	D1 antag -32.8
O=C(Nc1ccccc1)C1CCCCN1S(=O)(=O)c1ccccc1 (stereo unspecified)	none
CCC(=O)NCCSc1c[nH]c2ccccc12	none
CCOc1cc2sc(N3CCC(C(=O)Nc4ccc(C(C)C)cc4)CC3)nc2cc1Br	none
COc1ccc(Nc2c3c(nc4ccc(NC(=O)c5cc(Cl)ccc5OC)cc24)CCCC3)cc1OC	none
COc1ccc(S(N)(=O)=O)cc1C(=O)NCCCN1CCN(c2ccccc2OC)CC1	none
Cc1cc(C)c(OCC(=O)Nc2ccccc2N2CCOCC2)c(C)c1	D1 agonist 44
Cc1oc(-c2ccccc2Cl)nc1CS(=O)CC(=O)NC1CC1 (stereo unspecified)	D1 antag -60
CNC(=S)N(Cc1ccc(OC)cc1)C1CC(=O)N(c2ccc(OC)cc2)C1=O (stereo unspecified)	D1 antag -36
O=C(/C=C/c1cccc(F)c1)NCc1ccc2c(c1)OCO2	D1 antag -34.9
COc1ccc([C@]23Cc4cc(C#N)ccc4C(O2)C2=C(CC4(CCCCC4)OC2=O)O3)cc1	none
Clc1ccccc1CN(Cc1ccccc1)C(c1cccs1)c1nnnn1C1CCCC1 (stereo unspecified)	D1 antag -34
O=S(=O)(c1ccc(Cl)cc1)N1CCN(c2nc(-c3ccc(Cl)cc3)nc3ccccc23)CC1	D1 antag -36
COc1ccc(-c2noc(N3CCN(c4cccc(Cl)c4)CC3)n2)cc1OC	none
Cc1ccccc1Nc1nc(NCc2ccco2)c2ccccc2n1	D1 antag -36
COc1ccc(N2CCN(C(=O)c3ccc(Cl)c(S(=O)(=O)N4CCCC4)c3)CC2)cc1	D1 antag -34.3
COc1cccc(NC(=O)N2CCN(c3cccc(C)c3)C(C)C2)c1 (stereo unspecified)	D1 antag -82.6
C=CCNc1ncnc2c1[nH]c1ccc(C)cc12	D1 antag -32.3
COc1ccc(Cl)cc1NC(=S)NCc1ccccn1	TRHR enhancer 30.8
CCC(C)c1ccc(NC(=O)Nc2cccnc2)cc1 (stereo unspecified)	D1 antag -30
CC(=O)Nc1ccc(S(=O)(=O)Nc2ccccc2N2CCOCC2)cc1	TRHR enhancer 34
COc1ccc(C(=O)N2c3nc(-c4ccco4)nn3C3(CCCCC3)[C@@H]3CCCC[C@@H]32)cc1OC	none
COc1ccc(CN(CC(=O)NC2CCCC2)C(=O)c2csnn2)cc1	D1 antag -48.7
CCOc1ccc(NC(=O)CCc2nc3cccnc3n2-c2ccccc2)cc1	none
Cc1ccc(CNC(=O)C2CCCN(S(=O)(=O)c3cn(C)cn3)C2)cc1 (stereo unspecified)	none
Clc1ccc(OCCCNCc2ccccc2)c2ccccc12	D1 agonist 31.1
N#C/C(=C\c1ccccc1OCC(=O)O)c1nc2ccccc2[nH]1	none
CC(C)c1ccc(NC(=O)CSC2=Nc3ccccc3C3=NC(CC(=O)NCc4cccs4)C(=O)N23)cc1 (stereo unspecified)	none
COc1cc(O)c(C(CCN2CCCC2)c2ccc3c(c2)OCO3)c(OC)c1 (stereo unspecified)	none
CN(C)S(=O)(=O)Oc1ccsc1C(=O)Nc1ccc(Br)cc1	none
CNC(=S)Nc1cccc(-c2cnc3ccccc3n2)c1	none
CCC(=O)N1N=C(c2ccc(C)cc2)CC1c1ccco1 (stereo unspecified)	D1 antag -37
O=C(COc1ccccc1Br)N1CCN(C(=O)c2cccs2)CC1	none
CCOC(=O)c1cnc(-n2nc(C)cc2C)nc1NC1CCCC1	D1 agonist 48
COCCN(C(=S)Nc1ccccc1C)C(C)c1cccnc1 (stereo unspecified)	none
CCc1cccc(NC(c2nnc(-c3ccccc3)o2)c2ccc(F)cc2Cl)c1 (stereo unspecified)	none
CC1C(=O)N2CCCc3cc(NC(=O)C(=O)NCCc4ccccc4)cc1c32 (stereo unspecified)	D1 antag -35
COc1cccc(-n2c(=O)c3c4c(sc3n(Cc3ccc(C)cc3)c2=O)CCCC4)c1	none
COc1ccc(CCNC(=O)C2CCN(c3ccc(N4CCOCC4)nn3)CC2)c(OC)c1	D1 antag -32.8
CCc1nc2ccccc2n1CC(=O)N1CCN(Cc2ccccc2)CC1	none
CCOc1ccc(C(=O)N(Cc2ccc(C(C)C)cc2)Cc2ccco2)cc1	none
COc1cc(/C=N/N2CCOCC2)ccc1OC(=O)c1ccco1	none
Cc1sc2c(c1C)c(=O)n(-c1ccccc1)c(=O)n2CC(=O)c1ccc(Cl)cc1	none
COc1ccc(N=Cc2sc(O)c3ccccc23)cc1	D1 antag -82, D1 agonist 544
Nc1nc(N2CCN(C/C=C/c3ccccc3)CC2)nc2ccccc12	D1 antag -50, D1 agonist 40
CC(=O)N1CCN(c2cc(N3CCCC3)c(F)cc2[N+](=O)[O-])CC1	none
COC(=O)N/N=C(\C)c1ccccc1Br	D1 antag -31.4
Cc1c(C(=O)NCc2ccco2)oc2c(F)cccc12	TRHR enhancer 37.0
CCCCCCC(=O)N1C/C=C\C(c2ccc(OC)cc2)N(Cc2ccc(F)cc2)C(=O)[C@H]1Cc1ccccc1 (stereo partly specified)	D1 antag -35.1
CCOC(=O)C1CCN(CC(C)(C)NS(=O)(=O)c2ccc(C)cc2)CC1	none
